Each structure is given as a SMILES string. Records with an inconclusive call do not appear. Values without a mark were called inactive. The source made the active and inactive calls. Calls come from the whole dose curve; as a rule, active = well fitted inhibition curve with a large enough effect; inconclusive = small, poorly fitted or top-dose-only effect; inactive = flat fitted curve, though single readings scatter.

Results on 30 molecules are retold here after PubChem BioAssay (NCATS).
% is set by controls: 0 for no effect and ±100 for the full control effect; potency is the fitted concentration of half-maximal effect.

The subject of the first experiment is KB-3-1. Nature of the experiment: Cytotoxic Profiling of Annotated Libraries Using Quantitative High-Throughput Screening (AID 1296008). Note: nearly all actives have a fitted effect of over 60% in size. Particulars: Five cell lines viability, CellTiter-Glo ATP luminescence, 48-72 h; max response: active compounds read low. The gist of the method: (§1)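 Cells exposed to compounds for 48 or 72 hr at 37 degrees Celsius. Viability read as ATP-coupled luminescence with CellTiter-Glo after 10 min at room temperature.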
On the technique in general: ATP-based viability assays read luminescence as a measure of living cells.
For `Nc1cccc2c(N)cccc12`, the max response was 15.8%.
For `CCOC(=O)[C@H](CCc1ccccc1)N[C@@H](C)C(=O)N(CC(=O)O)C1Cc2ccccc2C1`, the max response was -12.3%.
Take `Brc1ccccc1-c1ccccc1`: the max response is -3.53%.
`OC1(c2ccc(Cl)c(C(F)(F)F)c2)CCN(CCCC(c2ccc(F)cc2)c2ccc(F)cc2)CC1`: the Potency is 23.1 µM (active).
Regarding `OCc1c[nH]c2ccccc12`, the max response is -7.74%.
With `CC(C)(C)c1ccc(O)c(O)c1`, the max response is -6.07%.
`CC(=O)O[C@@H]1C(=O)O[C@@H]2[C@H]1OC(=O)[C@@H]2OC(C)=O`: the call was inactive.
Same read-out and setting: to `CC(=O)Nc1ccn(C2COC(COC(=O)c3ccccc3)O2)c(=O)n1` (stereo unspecified) belongs “inactive”.

In another experiment the test system is NIH3T3. The description is as above. Particulars: Five cell lines viability, CellTiter-Glo ATP luminescence, 48-72 h; max response: active compounds read low. The gist of the method:
as §1
As to `Cc1ncc([N+](=O)[O-])n1C`, the max response was -19.7%.
As to `CCc1cc2cc(OC)c(OC)cc2c(Cc2ccccc2)n1`, the max response is -13.3%.
With `CN(C)c1cc2c(Nc3ccc4c(cnn4Cc4ccccc4)c3)ncnc2cn1`, the max response is -15.7%.
For the molecule `Cc1nc(N)nc(N)c1-c1ccc(Cl)c(Cl)c1`, the Potency was 0.841 µM (active).
`CC1CCCCN1CCCOC(=O)c1ccc(OC2CCCCC2)cc1` (stereo unspecified): the max response is -13.4%.
With `OCCOCCN1CCN(C(c2ccccc2)c2ccc(Cl)cc2)CC1` (stereo unspecified), the molecule was classed as inactive.
`Cc1nc(C2CCCCC2)c(-c2ccc(S(N)(=O)=O)c(F)c2)o1`: the max response is -12.8%.
Regarding `Brc1ccccc1-c1ccccc1`, the max response was -3.48%.
On to `CC(C)=CCNc1ncnc2c1ncn2[C@@H]1O[C@H](CO)[C@@H](O)[C@H]1O`, for which the Potency was 7.5 µM (active).
As for `C/C=C(/C(=C/C)c1ccc(OC(C)=O)cc1)c1ccc(OC(C)=O)cc1`, the max response is -0.599%.
The same measure, in the same setting: in the case of `Cc1c(C)c2c(c(C)c1OC(=O)CCC(=O)OCCO)CC[C@@](C)(CCC[C@H](C)CCC[C@H](C)CCCC(C)C)O2` it was -19.3%; in that of `CC(C)Cc1ccc(C(C)C(=O)OCc2ccccn2)cc1` (stereo unspecified), -1.73%; in that of `COc1cc2c(cc1OC)CN(C(=O)[C@H](C)N[C@@H](CCc1ccccc1)C(=O)O)[C@H](C(=O)O)C2`, -7.08%.
Take `CCOC(=O)c1cc(=O)c2c(OCC(COc3cccc4oc(C(=O)OCC)cc(=O)c34)OC(=O)[C@@H](N)CCCCN)cccc2o1`: the result was inactive.
`COc1ccc2nc(SCc3ncc(C)c(OC)c3C)[nH]c2c1`: the molecule was classed as inactive.
As for `CCOC(=O)Cn1cccc1-c1nc(-c2ccc(OC)cc2)c(-c2ccc(OC)cc2)s1`, the outcome was inactive.
Turning to `Cc1ccc(CCn2c3c(c4cc(Cl)ccc42)CN(C)CC3)cn1`, the max response is 0.803%.
Turning to `COC(=O)C1=C(C)NC(C)=C(C(=O)OCCc2ccc(N3CCN(C(c4ccccc4)c4ccccc4)CC3)cc2)C1c1cccc([N+](=O)[O-])c1` (stereo unspecified), the max response is -0.486%.
Still for that read-out and setting: to `O=C1Nc2cc(Cl)ccc2Oc2ccccc21` belongs -1.14%.
On to `N#CSCC(=O)O`, for which the molecule was classed as inactive.
Turning to `Oc1cccc2[nH]ccc12`, the max response was -6.12%.
For the molecule `O=C(OCCN1CCOCC1)c1cccnc1Nc1cccc(C(F)(F)F)c1`, the max response is -0.363%.
With `Cc1cccc(N(C)C(=S)Oc2ccc3c(c2)C2CCC3C2)c1` (stereo unspecified), the max response is -24.5%.
